The source of these data is ChEMBL document CHEMBL3988442, “University of Dundee, Small-Polar-MMV Screening Library” (2021).

Assay [1] concerns the target T1, Aspartate--tRNA(Asp/Asn) ligase (Mycobacterium tuberculosis (strain ATCC 25618 / H37Rv)) (UniProt P9WFW3). Note: in the data most compounds retested in dose-response had high values.
T1 sequence (whole entry): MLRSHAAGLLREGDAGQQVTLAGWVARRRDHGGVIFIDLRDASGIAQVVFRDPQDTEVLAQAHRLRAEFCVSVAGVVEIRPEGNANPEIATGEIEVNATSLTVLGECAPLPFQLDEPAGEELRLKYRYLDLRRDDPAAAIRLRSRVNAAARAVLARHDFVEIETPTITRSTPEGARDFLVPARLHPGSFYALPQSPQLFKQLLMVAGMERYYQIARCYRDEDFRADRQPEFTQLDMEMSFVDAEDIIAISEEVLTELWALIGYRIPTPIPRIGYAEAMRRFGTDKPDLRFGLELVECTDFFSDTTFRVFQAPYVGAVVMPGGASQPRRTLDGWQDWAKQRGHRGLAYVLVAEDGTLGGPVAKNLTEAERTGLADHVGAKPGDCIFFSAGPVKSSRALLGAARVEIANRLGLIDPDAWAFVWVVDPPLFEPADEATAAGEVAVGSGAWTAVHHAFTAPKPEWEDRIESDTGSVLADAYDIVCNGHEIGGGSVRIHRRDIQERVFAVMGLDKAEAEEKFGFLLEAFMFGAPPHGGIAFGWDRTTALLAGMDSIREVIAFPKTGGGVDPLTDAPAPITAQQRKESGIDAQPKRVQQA
Kind of assay: Assay for Asp RNA synthetase-1 from Mycobacterium tuberculosis. Type of assay: functional. Further details: scale not given: direction of the effect not stated beside the values. To be noted: 30 µM.

The target of assay [2] is Shiga toxin 2 (Escherichia coli O157:H7) (UniProt P09385+P09386). Put plainly: E. coli 0.157:H7 Shiga Toxin SOP - stx2 screening assay. It counts as functional. Further details: scale not given: direction of the effect not stated beside the values. To be noted: 30 µM.

As to `Cc1nnc(C(C)NCC2(c3ccc(Cl)cc3)CCCC2)o1` (configuration not stated), the Percent Effect in assay [1] came out at 4.47%; in assay [2] it was 3.13%.

Turning to `CCC(CC)NC(=O)Cn1nc(C)nc1-c1ccccc1`, the Percent Effect in assay [1] is -2.19%; in assay [2], 23%.

For `COc1cc(CNC2CCc3nc(C(C)C)nn3C2)cc2c1OCO2` (configuration not stated), the values for the Percent Effect in assay [1] and in assay [2] were 1.32% and 15.4%, respectively.

Regarding `CC(C)c1nc(CN2CCN(CC3CCCO3)CC2)cs1` (configuration not stated), the values for the Percent Effect in assay [1] and in assay [2] were -0.404% and 12%, respectively.

Turning to `CCn1cnnc1C1CCN(C(=O)c2cnc(C3CC3)s2)CC1`, the Percent Effect in assay [1] was -8.99%; in assay [2] it was -7.13%.

Regarding `Cc1cc(C)c(CNC(=O)C2CCCN(c3cnccn3)C2)c(=O)[nH]1` (configuration not stated), the Percent Effect in assay [1] is -0.345%; in assay [2], 30.7%.

For `Cc1occc1C(=O)N1CCC[C@]2(C[C@@H](OCc3ccncc3)CO2)C1`, the values for the Percent Effect in assay [1] and in assay [2] were 6.93% and -29.1%, respectively.

As for `Cc1ccc(CC(=O)N2CC[C@@H]3CN(CCN(C)C)CCO[C@@H]3C2)cc1`, the Percent Effect in assay [1] is 6.89%; in assay [2] it was -3.9%.

As for `c1ccc(-n2ncc(CN3CCCC3Cn3cccn3)n2)cc1` (configuration not stated), the Percent Effect is -5.28% in assay [1] and 2.57% in assay [2].

As for `CC(NC(=O)NCCn1ccnc1)c1ccc2c(c1)NC(=O)CO2` (configuration not stated), the values for the Percent Effect in assay [1] and in assay [2] were 0.942% and 5.67%, respectively.

Regarding `CCCNC(=O)c1cc2c([nH]c1=O)CC(c1cccs1)CC2=O` (configuration not stated), the Percent Effect in assay [1] was -5.46%; in assay [2], -20.3%.

As to `Cc1cnn(C2CCCN(C(=O)c3cc(C4CC4)on3)C2)c1` (configuration not stated), the Percent Effect in assay [1] is -1.95%; in assay [2], 14.5%.

Take `COCCNC(=O)[C@H]1CN(Cc2nccs2)C[C@H]2OCC[C@@H]12`: the values for the Percent Effect in assay [1] and in assay [2] were -4.08% and 1.98%, respectively.

`Fc1ccccc1CN1C[C@@H](OCc2ccncc2)[C@H]2OCCC[C@H]21`: the Percent Effect in assay [1] is 2.94%; in assay [2] it was -45.1%.

Turning to `Cc1nn(C)c(C)c1C1CCCN1Cc1noc(C2CC2)n1` (configuration not stated), the results for the Percent Effect in assay [1] and in assay [2] were 6.1% and 16.3%, respectively.

With `CC(=O)N1CCNCC1c1cccc(C(=O)N(C)C)c1` (configuration not stated), the Percent Effect is -4.15% in assay [1] and 8.72% in assay [2].
